From paper PMC12820563, “FoxP3 forms a head-to-head dimer in vivo and stabilizes its multimerization on adjacent microsatellites”
Whole data set: some 16,000 sequences, median “rpm ratio (pull-down/input)” near 0.5, cut for the highest 2% near 5.5. What follows is part of a selection rich in the highest values, with near analogues and random picks from the rest.

target: T1, MBP-FoxP3dN (Mus musculus, UniProt Q99JB6 188-423); assay: PD-seq (MBP pull-down with sequencing); 20 mM Tris-HCl pH 7.5, 100 mM NaCl, 1.5 mM MgCl2, 0.4 uM protein, 0.1 uM dsDNA library, 30 min, room temperature, amylose pull-down; high values mean tight binding; conditions: protein: recombinant; tags: His6-MBP; chain copies: 2; dsDNA, one strand shown
T1 sequence: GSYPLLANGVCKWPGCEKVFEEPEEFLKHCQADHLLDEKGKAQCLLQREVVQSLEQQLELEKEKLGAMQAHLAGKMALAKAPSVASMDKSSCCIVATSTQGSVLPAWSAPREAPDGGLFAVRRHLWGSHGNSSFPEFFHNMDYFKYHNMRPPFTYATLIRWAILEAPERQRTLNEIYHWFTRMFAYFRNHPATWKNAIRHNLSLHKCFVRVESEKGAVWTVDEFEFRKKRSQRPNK
Method in brief: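 A degenerate double-stranded DNA library, filled in with Klenow, was added at 0.1 µM to 0.4 µM His6-MBP-tagged mouse FoxP3 or FoxP1 fragment lacking the N-terminus, expressed in E. coli. Incubation lasted 30 min at room temperature in Tris pH 7.5 buffer with NaCl and MgCl2, after which complexes were collected on amylose resin, washed three times, digested with proteinase K to free the DNA, barcoded by PCR and sequenced by Illumina. Binding is the pooled-replicate reads-per-million enrichment of pull-down over input.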

Sequence | binding signal
GATGATTGTTCTCCCAGCTGATGAATTCACGGTTTCGAGTAAACAAATTTTCCTAATCTTTCTGTTCAAGCGCCATCTAC | 0.47 RPM ratio (pull-down/input)
GATGATTGTTCTCCCAGCTGATGAATTCATGAAATCGAGTAAACAAATTTTCCTAATCTTTCTGTTCAAGCGCCATCTAC | 0.289 RPM ratio (pull-down/input)
GATGATTGTTCTCCCAGCTGATGAATTCTGCGTCTCGAGTAAACAAATTTTCCTAATCTTTCTGTTCAAGCGCCATCTAC | 4.55 RPM ratio (pull-down/input)
GATGATTGTTCTCCCAGCTGATGAATTACCACCCTCGAGTAAACAAATTTTCCTAATCTTTCTGTTCAAGCGCCATCTAC | 0.312 RPM ratio (pull-down/input)
GATGATTGTTCTCCCAGCTGATGAATTAAAAATTTCGAGTAAACAAATTTTCCTAATCTTTCTGTTCAAGCGCCATCTAC | 0.202 RPM ratio (pull-down/input)
GATGATTGTTCTCCCAGCTGATGAATTACGTACATCGAGTAAACAAATTTTCCTAATCTTTCTGTTCAAGCGCCATCTAC | 0.647 RPM ratio (pull-down/input)
GATGATTGTTCTCCCAGCTGATGAATTGCAGAGTTCGAGTAAACAAATTTTCCTAATCTTTCTGTTCAAGCGCCATCTAC | 0.781 RPM ratio (pull-down/input)
GATGATTGTTCTCCCAGCTGATGAATTTCCCGCATCGAGTAAACAAATTTTCCTAATCTTTCTGTTCAAGCGCCATCTAC | 0.913 RPM ratio (pull-down/input)
GATGATTGTTCTCCCAGCTGATGAATTATGATTGTCGAGTAAACAAATTTTCCTAATCTTTCTGTTCAAGCGCCATCTAC | 4.27 RPM ratio (pull-down/input)
GATGATTGTTCTCCCAGCTGATGAATTGTTAGTTTCGAGTAAACAAATTTTCCTAATCTTTCTGTTCAAGCGCCATCTAC | 4.23 RPM ratio (pull-down/input)
GATGATTGTTCTCCCAGCTGATGAATTTTGTTGTTCGAGTAAACAAATTTTCCTAATCTTTCTGTTCAAGCGCCATCTAC | 8.13 RPM ratio (pull-down/input)
GATGATTGTTCTCCCAGCTGATGAATTTGTAAAATCGAGTAAACAAATTTTCCTAATCTTTCTGTTCAAGCGCCATCTAC | 0.357 RPM ratio (pull-down/input)
GATGATTGTTCTCCCAGCTGATGAATTGTCGTGTTCGAGTAAACAAATTTTCCTAATCTTTCTGTTCAAGCGCCATCTAC | 0.915 RPM ratio (pull-down/input)
GATGATTGTTCTCCCAGCTGATGAATTCCAGCATTCGAGTAAACAAATTTTCCTAATCTTTCTGTTCAAGCGCCATCTAC | 4.11 RPM ratio (pull-down/input)
GATGATTGTTCTCCCAGCTGATGAATTCCGCCTCTCGAGTAAACAAATTTTCCTAATCTTTCTGTTCAAGCGCCATCTAC | 6.3 RPM ratio (pull-down/input)
GATGATTGTTCTCCCAGCTGATGAATTCTAGGTATCGAGTAAACAAATTTTCCTAATCTTTCTGTTCAAGCGCCATCTAC | 0.464 RPM ratio (pull-down/input)
GATGATTGTTCTCCCAGCTGATGAATTACGAAAGTCGAGTAAACAAATTTTCCTAATCTTTCTGTTCAAGCGCCATCTAC | 0.214 RPM ratio (pull-down/input)
GATGATTGTTCTCCCAGCTGATGAATTTTGTGTCTCGAGTAAACAAATTTTCCTAATCTTTCTGTTCAAGCGCCATCTAC | 4.27 RPM ratio (pull-down/input)
GATGATTGTTCTCCCAGCTGATGAATTTATTTATTCGAGTAAACAAATTTTCCTAATCTTTCTGTTCAAGCGCCATCTAC | 5.86 RPM ratio (pull-down/input)
GATGATTGTTCTCCCAGCTGATGAATTTGGGTTGTCGAGTAAACAAATTTTCCTAATCTTTCTGTTCAAGCGCCATCTAC | 1.1 RPM ratio (pull-down/input)
GATGATTGTTCTCCCAGCTGATGAATTCCGCCTTTCGAGTAAACAAATTTTCCTAATCTTTCTGTTCAAGCGCCATCTAC | 5.55 RPM ratio (pull-down/input)

Sequence | binding signal
GATGATTGTTCTCCCAGCTGATGAATTTAGCGGATCGAGTAAACAAATTTTCCTAATCTTTCTGTTCAAGCGCCATCTAC | 0.292 RPM ratio (pull-down/input)
GATGATTGTTCTCCCAGCTGATGAATTGTCCTATTCGAGTAAACAAATTTTCCTAATCTTTCTGTTCAAGCGCCATCTAC | 0.45 RPM ratio (pull-down/input)
GATGATTGTTCTCCCAGCTGATGAATTTGTAGCATCGAGTAAACAAATTTTCCTAATCTTTCTGTTCAAGCGCCATCTAC | 4.88 RPM ratio (pull-down/input)
GATGATTGTTCTCCCAGCTGATGAATTAAACGCATCGAGTAAACAAATTTTCCTAATCTTTCTGTTCAAGCGCCATCTAC | 1.19 RPM ratio (pull-down/input)
GATGATTGTTCTCCCAGCTGATGAATTCTGCGGGTCGAGTAAACAAATTTTCCTAATCTTTCTGTTCAAGCGCCATCTAC | 0.928 RPM ratio (pull-down/input)
GATGATTGTTCTCCCAGCTGATGAATTGCTTCTGTCGAGTAAACAAATTTTCCTAATCTTTCTGTTCAAGCGCCATCTAC | 0.468 RPM ratio (pull-down/input)
GATGATTGTTCTCCCAGCTGATGAATTGTTTTAGTCGAGTAAACAAATTTTCCTAATCTTTCTGTTCAAGCGCCATCTAC | 1.21 RPM ratio (pull-down/input)
GATGATTGTTCTCCCAGCTGATGAATTGCCATCATCGAGTAAACAAATTTTCCTAATCTTTCTGTTCAAGCGCCATCTAC | 1.56 RPM ratio (pull-down/input)
GATGATTGTTCTCCCAGCTGATGAATTTTTTACTTCGAGTAAACAAATTTTCCTAATCTTTCTGTTCAAGCGCCATCTAC | 0.261 RPM ratio (pull-down/input)
GATGATTGTTCTCCCAGCTGATGAATTTCGGCATTCGAGTAAACAAATTTTCCTAATCTTTCTGTTCAAGCGCCATCTAC | 5.76 RPM ratio (pull-down/input)
GATGATTGTTCTCCCAGCTGATGAATTCCGCCACTCGAGTAAACAAATTTTCCTAATCTTTCTGTTCAAGCGCCATCTAC | 6.15 RPM ratio (pull-down/input)
GATGATTGTTCTCCCAGCTGATGAATTCAGGCGATCGAGTAAACAAATTTTCCTAATCTTTCTGTTCAAGCGCCATCTAC | 0.508 RPM ratio (pull-down/input)
GATGATTGTTCTCCCAGCTGATGAATTTCACGCATCGAGTAAACAAATTTTCCTAATCTTTCTGTTCAAGCGCCATCTAC | 1.01 RPM ratio (pull-down/input)
GATGATTGTTCTCCCAGCTGATGAATTTTTTGTCTCGAGTAAACAAATTTTCCTAATCTTTCTGTTCAAGCGCCATCTAC | 0.367 RPM ratio (pull-down/input)
GATGATTGTTCTCCCAGCTGATGAATTGTGTTAGTCGAGTAAACAAATTTTCCTAATCTTTCTGTTCAAGCGCCATCTAC | 5.98 RPM ratio (pull-down/input)
GATGATTGTTCTCCCAGCTGATGAATTCTTTGGCTCGAGTAAACAAATTTTCCTAATCTTTCTGTTCAAGCGCCATCTAC | 0.217 RPM ratio (pull-down/input)
GATGATTGTTCTCCCAGCTGATGAATTTGTATTCTCGAGTAAACAAATTTTCCTAATCTTTCTGTTCAAGCGCCATCTAC | 5.9 RPM ratio (pull-down/input)
GATGATTGTTCTCCCAGCTGATGAATTTATTATATCGAGTAAACAAATTTTCCTAATCTTTCTGTTCAAGCGCCATCTAC | 2.18 RPM ratio (pull-down/input)
GATGATTGTTCTCCCAGCTGATGAATTTATTACGTCGAGTAAACAAATTTTCCTAATCTTTCTGTTCAAGCGCCATCTAC | 1.22 RPM ratio (pull-down/input)
GATGATTGTTCTCCCAGCTGATGAATTATTATTGTCGAGTAAACAAATTTTCCTAATCTTTCTGTTCAAGCGCCATCTAC | 2.61 RPM ratio (pull-down/input)
GATGATTGTTCTCCCAGCTGATGAATTTGAGCACTCGAGTAAACAAATTTTCCTAATCTTTCTGTTCAAGCGCCATCTAC | 0.481 RPM ratio (pull-down/input)

Sequence | binding signal
GATGATTGTTCTCCCAGCTGATGAATTTCTGTATTCGAGTAAACAAATTTTCCTAATCTTTCTGTTCAAGCGCCATCTAC | 1.38 RPM ratio (pull-down/input)
GATGATTGTTCTCCCAGCTGATGAATTACCATAATCGAGTAAACAAATTTTCCTAATCTTTCTGTTCAAGCGCCATCTAC | 0.448 RPM ratio (pull-down/input)
GATGATTGTTCTCCCAGCTGATGAATTGAACTGGTCGAGTAAACAAATTTTCCTAATCTTTCTGTTCAAGCGCCATCTAC | 0.209 RPM ratio (pull-down/input)
GATGATTGTTCTCCCAGCTGATGAATTCGTTGTGTCGAGTAAACAAATTTTCCTAATCTTTCTGTTCAAGCGCCATCTAC | 5.69 RPM ratio (pull-down/input)
GATGATTGTTCTCCCAGCTGATGAATTATTCGCATCGAGTAAACAAATTTTCCTAATCTTTCTGTTCAAGCGCCATCTAC | 1.12 RPM ratio (pull-down/input)
GATGATTGTTCTCCCAGCTGATGAATTCACTCAATCGAGTAAACAAATTTTCCTAATCTTTCTGTTCAAGCGCCATCTAC | 0.294 RPM ratio (pull-down/input)
GATGATTGTTCTCCCAGCTGATGAATTCGCATTCTCGAGTAAACAAATTTTCCTAATCTTTCTGTTCAAGCGCCATCTAC | 4.89 RPM ratio (pull-down/input)
GATGATTGTTCTCCCAGCTGATGAATTCCTCGCTTCGAGTAAACAAATTTTCCTAATCTTTCTGTTCAAGCGCCATCTAC | 0.285 RPM ratio (pull-down/input)
GATGATTGTTCTCCCAGCTGATGAATTATGCATCTCGAGTAAACAAATTTTCCTAATCTTTCTGTTCAAGCGCCATCTAC | 7.47 RPM ratio (pull-down/input)
GATGATTGTTCTCCCAGCTGATGAATTTTATTGGTCGAGTAAACAAATTTTCCTAATCTTTCTGTTCAAGCGCCATCTAC | 4.94 RPM ratio (pull-down/input)
GATGATTGTTCTCCCAGCTGATGAATTGAGCAGCTCGAGTAAACAAATTTTCCTAATCTTTCTGTTCAAGCGCCATCTAC | 1.12 RPM ratio (pull-down/input)
GATGATTGTTCTCCCAGCTGATGAATTTGTTCTCTCGAGTAAACAAATTTTCCTAATCTTTCTGTTCAAGCGCCATCTAC | 2.14 RPM ratio (pull-down/input)
GATGATTGTTCTCCCAGCTGATGAATTGTCCCTGTCGAGTAAACAAATTTTCCTAATCTTTCTGTTCAAGCGCCATCTAC | 0.319 RPM ratio (pull-down/input)
GATGATTGTTCTCCCAGCTGATGAATTATATATATCGAGTAAACAAATTTTCCTAATCTTTCTGTTCAAGCGCCATCTAC | 1.27 RPM ratio (pull-down/input)
GATGATTGTTCTCCCAGCTGATGAATTGGAACCGTCGAGTAAACAAATTTTCCTAATCTTTCTGTTCAAGCGCCATCTAC | 0.224 RPM ratio (pull-down/input)
GATGATTGTTCTCCCAGCTGATGAATTCCTGTTTTCGAGTAAACAAATTTTCCTAATCTTTCTGTTCAAGCGCCATCTAC | 0.929 RPM ratio (pull-down/input)
GATGATTGTTCTCCCAGCTGATGAATTTGTTGATTCGAGTAAACAAATTTTCCTAATCTTTCTGTTCAAGCGCCATCTAC | 7.3 RPM ratio (pull-down/input)
GATGATTGTTCTCCCAGCTGATGAATTATGACACTCGAGTAAACAAATTTTCCTAATCTTTCTGTTCAAGCGCCATCTAC | 2.61 RPM ratio (pull-down/input)
GATGATTGTTCTCCCAGCTGATGAATTTGCTGTTTCGAGTAAACAAATTTTCCTAATCTTTCTGTTCAAGCGCCATCTAC | 6.28 RPM ratio (pull-down/input)
GATGATTGTTCTCCCAGCTGATGAATTGCCGCATTCGAGTAAACAAATTTTCCTAATCTTTCTGTTCAAGCGCCATCTAC | 7.28 RPM ratio (pull-down/input)
GATGATTGTTCTCCCAGCTGATGAATTATGCCACTCGAGTAAACAAATTTTCCTAATCTTTCTGTTCAAGCGCCATCTAC | 6.25 RPM ratio (pull-down/input)
